We go through one sequence from paper PMC7862700, “An all-to-all approach to the identification of sequence-specific readers for epigenetic DNA modifications on cytosine”.

Holding throughout (test): DAPPL (digital affinity profiling via proximity ligation, sequencing); 10 mM Tris-HCl pH 7.5, 50 mM NaCl, 1 mM DTT, 4% glycerol, room temperature, 30 min; GST-TFs on glutathione beads, 16-mer random dsDNA library, 0.1% formaldehyde crosslink after washing; high values mean tight binding
In assay [1] the target is T1, FEV (Homo sapiens, UniProt Q99581 1-238).
T1 sequence: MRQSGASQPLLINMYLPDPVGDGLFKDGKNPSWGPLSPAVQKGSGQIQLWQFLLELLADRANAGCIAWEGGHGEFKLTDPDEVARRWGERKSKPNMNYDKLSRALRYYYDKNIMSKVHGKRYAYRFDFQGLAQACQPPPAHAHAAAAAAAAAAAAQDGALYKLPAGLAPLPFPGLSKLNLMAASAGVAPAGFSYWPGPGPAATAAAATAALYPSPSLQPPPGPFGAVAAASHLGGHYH
The settings on record: protein: recombinant; tags: N-terminal GST; dsDNA, one strand shown. Summed up: (§1)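 Beads coated with glutathione captured GST-fused human transcription factors that had been expressed in yeast, and the factors were then given DNA barcodes and pooled with a tag-only sample. The pools were incubated with 200 nmole of a random double-stranded 16-mer DNA library in Tris/NaCl/DTT/glycerol buffer for 30 min at room temperature, washed, crosslinked with 0.1% formaldehyde and proximity-ligated with BsaI/T4 ligase at 37 °C for 1 h. PCR amplification and Illumina NextSeq500 sequencing came last. Binding signal is each hexamer's read frequency for a factor divided by its frequency for the tag-only sample.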

Assay [2] concerns the target ETV5 (Homo sapiens, UniProt P41161 1-510). The settings on record: protein: recombinant; tags: N-terminal GST; dsDNA, one strand shown. In a few lines: as §1
Assay [3] deals with HSF1 (Homo sapiens, UniProt Q00613 1-529). The settings on record: protein: recombinant; tags: N-terminal GST; chain copies: 3; dsDNA, one strand shown. In a few lines:
as §1

The target of assay [4] is T2, SPIC (Homo sapiens, UniProt Q8N5J4 1-248).
T2 sequence: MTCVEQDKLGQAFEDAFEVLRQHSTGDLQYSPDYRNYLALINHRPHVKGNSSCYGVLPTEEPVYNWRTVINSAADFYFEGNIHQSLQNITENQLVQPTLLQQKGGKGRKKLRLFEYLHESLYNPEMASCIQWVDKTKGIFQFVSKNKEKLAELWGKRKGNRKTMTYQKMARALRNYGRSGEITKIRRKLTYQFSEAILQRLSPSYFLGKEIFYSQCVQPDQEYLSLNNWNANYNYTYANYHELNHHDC
The settings on record: protein: recombinant; tags: N-terminal GST; dsDNA, one strand shown. Summed up:
as §1

Assay [5] deals with ELF4 (Homo sapiens, UniProt Q99607 1-663). The settings on record: protein: recombinant; tags: N-terminal GST; dsDNA, one strand shown. Summed up:
as §1

In assay [6] the target is T3, ELK4 (Homo sapiens, UniProt P28324-2 1-405).
T3 sequence: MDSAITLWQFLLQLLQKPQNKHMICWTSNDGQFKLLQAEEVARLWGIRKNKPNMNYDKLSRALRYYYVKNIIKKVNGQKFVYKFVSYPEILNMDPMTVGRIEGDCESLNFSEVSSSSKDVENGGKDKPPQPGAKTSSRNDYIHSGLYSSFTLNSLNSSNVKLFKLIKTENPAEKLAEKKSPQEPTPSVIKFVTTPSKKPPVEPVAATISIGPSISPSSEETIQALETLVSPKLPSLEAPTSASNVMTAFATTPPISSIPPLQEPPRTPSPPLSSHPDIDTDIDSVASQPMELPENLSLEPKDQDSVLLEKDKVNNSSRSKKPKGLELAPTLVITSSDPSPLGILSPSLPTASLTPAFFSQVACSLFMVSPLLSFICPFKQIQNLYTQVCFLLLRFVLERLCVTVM
The settings on record: protein: recombinant; tags: N-terminal GST; dsDNA, one strand shown. In a few lines: as §1

In assay [7] the target is T4, ETV2 (Homo sapiens, UniProt O00321 1-342).
T4 sequence: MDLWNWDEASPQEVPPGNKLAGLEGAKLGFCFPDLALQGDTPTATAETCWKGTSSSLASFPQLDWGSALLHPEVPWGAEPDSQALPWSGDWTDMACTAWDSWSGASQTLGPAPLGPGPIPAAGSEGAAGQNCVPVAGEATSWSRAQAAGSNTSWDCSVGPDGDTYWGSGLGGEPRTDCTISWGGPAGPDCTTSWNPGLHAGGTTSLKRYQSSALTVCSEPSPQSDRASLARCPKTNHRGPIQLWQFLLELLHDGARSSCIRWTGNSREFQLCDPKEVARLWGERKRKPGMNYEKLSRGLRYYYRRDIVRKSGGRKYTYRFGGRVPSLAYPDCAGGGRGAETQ
The settings on record: protein: recombinant; tags: N-terminal GST; dsDNA, one strand shown. Summed up: as §1

The target of assay [8] is T5, ELF3 (Homo sapiens, UniProt P78545 1-371).
T5 sequence: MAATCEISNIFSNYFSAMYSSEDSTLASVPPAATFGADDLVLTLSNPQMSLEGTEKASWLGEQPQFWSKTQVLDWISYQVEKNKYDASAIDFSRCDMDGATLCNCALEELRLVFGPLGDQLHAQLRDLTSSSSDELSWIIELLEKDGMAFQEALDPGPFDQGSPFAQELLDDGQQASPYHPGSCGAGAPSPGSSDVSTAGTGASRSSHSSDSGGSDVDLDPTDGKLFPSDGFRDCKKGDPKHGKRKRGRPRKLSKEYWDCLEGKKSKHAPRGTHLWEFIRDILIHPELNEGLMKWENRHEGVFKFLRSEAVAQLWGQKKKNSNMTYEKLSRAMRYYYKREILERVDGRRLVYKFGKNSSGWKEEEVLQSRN
The settings on record: protein: recombinant; tags: N-terminal GST; dsDNA, one strand shown. Summed up: as §1

For assay [9], the target named is CRX (Homo sapiens, UniProt O43186 1-299). The settings on record: protein: recombinant; tags: N-terminal GST; dsDNA, one strand shown. In a few lines: as §1
CRX, sequence (O43186 whole entry): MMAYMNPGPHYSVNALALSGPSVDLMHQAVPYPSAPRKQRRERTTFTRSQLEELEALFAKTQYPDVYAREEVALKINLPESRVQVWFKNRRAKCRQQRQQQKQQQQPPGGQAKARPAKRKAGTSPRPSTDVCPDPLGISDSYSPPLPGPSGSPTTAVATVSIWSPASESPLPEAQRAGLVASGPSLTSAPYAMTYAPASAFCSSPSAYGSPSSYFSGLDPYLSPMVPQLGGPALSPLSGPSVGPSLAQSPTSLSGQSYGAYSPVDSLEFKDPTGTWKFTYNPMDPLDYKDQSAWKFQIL
In assay [10] the target is ETV1 (Homo sapiens, UniProt P50549 1-477). The settings on record: protein: recombinant; tags: N-terminal GST; dsDNA, one strand shown. Summed up:
as §1

The target in assay [11] is T6, ERF (Homo sapiens, UniProt P50548 1-548).
T6 sequence: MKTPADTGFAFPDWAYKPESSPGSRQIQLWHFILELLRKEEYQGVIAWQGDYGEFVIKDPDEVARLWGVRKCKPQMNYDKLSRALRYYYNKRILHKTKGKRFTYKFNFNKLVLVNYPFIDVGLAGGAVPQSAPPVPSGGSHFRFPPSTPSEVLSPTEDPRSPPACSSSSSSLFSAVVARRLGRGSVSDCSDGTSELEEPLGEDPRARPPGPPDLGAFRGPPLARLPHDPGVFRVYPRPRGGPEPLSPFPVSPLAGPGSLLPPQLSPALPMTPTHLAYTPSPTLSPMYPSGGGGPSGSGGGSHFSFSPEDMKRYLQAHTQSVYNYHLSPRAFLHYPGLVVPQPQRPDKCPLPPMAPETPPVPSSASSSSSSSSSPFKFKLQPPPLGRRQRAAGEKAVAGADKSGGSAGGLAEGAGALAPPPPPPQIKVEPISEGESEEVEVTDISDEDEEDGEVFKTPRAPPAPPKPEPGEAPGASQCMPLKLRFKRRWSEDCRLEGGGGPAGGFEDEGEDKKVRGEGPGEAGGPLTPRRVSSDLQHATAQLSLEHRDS
The settings on record: protein: recombinant; tags: N-terminal GST; dsDNA, one strand shown. Summed up:
as §1

Assay [12] concerns the target T7, ETV3L (Homo sapiens, UniProt Q6ZN32 1-361).
T7 sequence: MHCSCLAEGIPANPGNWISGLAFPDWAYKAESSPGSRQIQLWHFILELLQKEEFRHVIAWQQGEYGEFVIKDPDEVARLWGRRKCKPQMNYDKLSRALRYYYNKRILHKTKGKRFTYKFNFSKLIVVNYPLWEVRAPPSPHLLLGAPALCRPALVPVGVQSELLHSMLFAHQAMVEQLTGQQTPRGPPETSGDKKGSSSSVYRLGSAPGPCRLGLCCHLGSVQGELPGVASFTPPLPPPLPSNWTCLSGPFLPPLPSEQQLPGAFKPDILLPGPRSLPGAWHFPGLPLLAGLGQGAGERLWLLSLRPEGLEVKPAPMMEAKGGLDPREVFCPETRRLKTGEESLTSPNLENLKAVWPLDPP
The settings on record: protein: recombinant; tags: N-terminal GST; dsDNA, one strand shown. Summed up:
as §1

Assay [13] has as its target T8, ETS2 (Homo sapiens, UniProt P15036 1-469).
T8 sequence: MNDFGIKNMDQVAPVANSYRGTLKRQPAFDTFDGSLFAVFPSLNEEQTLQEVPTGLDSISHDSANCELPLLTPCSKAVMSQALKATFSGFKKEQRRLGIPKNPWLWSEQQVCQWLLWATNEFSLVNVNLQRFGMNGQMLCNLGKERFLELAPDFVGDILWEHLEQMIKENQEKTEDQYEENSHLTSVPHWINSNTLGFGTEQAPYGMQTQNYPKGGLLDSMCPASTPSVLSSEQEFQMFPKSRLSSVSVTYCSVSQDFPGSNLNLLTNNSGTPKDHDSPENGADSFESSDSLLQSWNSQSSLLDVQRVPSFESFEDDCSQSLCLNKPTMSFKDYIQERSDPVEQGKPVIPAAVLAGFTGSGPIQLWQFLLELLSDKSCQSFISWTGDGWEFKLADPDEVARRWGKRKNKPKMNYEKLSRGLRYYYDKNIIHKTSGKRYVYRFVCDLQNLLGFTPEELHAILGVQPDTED
The settings on record: protein: recombinant; tags: N-terminal GST; dsDNA, one strand shown. Summed up: as §1

Assay [14] deals with T9, SPDEF (Homo sapiens, UniProt O95238 1-335).
T9 sequence: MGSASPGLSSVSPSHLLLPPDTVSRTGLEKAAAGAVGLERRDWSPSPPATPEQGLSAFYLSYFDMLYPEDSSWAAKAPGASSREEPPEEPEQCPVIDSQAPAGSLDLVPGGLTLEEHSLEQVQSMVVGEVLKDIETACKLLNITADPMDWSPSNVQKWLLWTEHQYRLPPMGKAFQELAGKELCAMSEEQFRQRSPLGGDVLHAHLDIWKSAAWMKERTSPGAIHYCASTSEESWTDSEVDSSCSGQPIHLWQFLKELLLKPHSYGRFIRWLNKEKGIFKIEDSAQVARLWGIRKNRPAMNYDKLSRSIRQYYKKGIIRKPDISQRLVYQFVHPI
The settings on record: protein: recombinant; tags: N-terminal GST; dsDNA, one strand shown. In a few lines:
as §1

Assay [15] has as its target T10, ETV7 (Homo sapiens, UniProt Q9Y603 1-341).
T10 sequence: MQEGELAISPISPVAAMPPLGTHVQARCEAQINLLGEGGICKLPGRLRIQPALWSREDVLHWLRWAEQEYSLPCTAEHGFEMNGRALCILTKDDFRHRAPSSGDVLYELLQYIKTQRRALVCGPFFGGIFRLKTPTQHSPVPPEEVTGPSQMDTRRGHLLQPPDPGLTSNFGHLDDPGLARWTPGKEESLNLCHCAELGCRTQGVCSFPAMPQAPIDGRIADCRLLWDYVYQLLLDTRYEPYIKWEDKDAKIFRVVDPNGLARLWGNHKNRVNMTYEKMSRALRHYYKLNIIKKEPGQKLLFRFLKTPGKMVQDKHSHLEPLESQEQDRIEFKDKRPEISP
The settings on record: protein: recombinant; tags: N-terminal GST; dsDNA, one strand shown. Summed up:
as §1

Assay [16] concerns the target T11, ELF5 (Homo sapiens, UniProt Q9UKW6-2 1-255).
T11 sequence: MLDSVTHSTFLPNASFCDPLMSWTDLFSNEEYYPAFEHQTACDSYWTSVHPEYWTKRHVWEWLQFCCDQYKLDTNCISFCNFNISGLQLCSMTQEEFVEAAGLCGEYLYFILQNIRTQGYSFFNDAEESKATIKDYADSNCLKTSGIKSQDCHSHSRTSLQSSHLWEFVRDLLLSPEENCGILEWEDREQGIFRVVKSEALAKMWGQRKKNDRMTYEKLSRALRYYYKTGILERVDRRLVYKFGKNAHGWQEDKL
The settings on record: protein: recombinant; tags: N-terminal GST; dsDNA, one strand shown. Summed up:
as §1

In assay [17] the target is T12, ETV3 (Homo sapiens, UniProt P41162-2 1-143).
T12 sequence: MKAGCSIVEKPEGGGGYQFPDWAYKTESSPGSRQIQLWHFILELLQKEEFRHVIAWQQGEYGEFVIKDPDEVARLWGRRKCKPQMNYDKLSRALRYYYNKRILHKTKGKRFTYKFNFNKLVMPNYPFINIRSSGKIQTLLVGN
The settings on record: protein: recombinant; tags: N-terminal GST; dsDNA, one strand shown. Summed up:
as §1

In assay [18] the target is ETV6 (Homo sapiens, UniProt P41212 1-452). The settings on record: protein: recombinant; tags: N-terminal GST; dsDNA, one strand shown. Summed up:
as §1

ETV5, sequence (P41161 whole entry): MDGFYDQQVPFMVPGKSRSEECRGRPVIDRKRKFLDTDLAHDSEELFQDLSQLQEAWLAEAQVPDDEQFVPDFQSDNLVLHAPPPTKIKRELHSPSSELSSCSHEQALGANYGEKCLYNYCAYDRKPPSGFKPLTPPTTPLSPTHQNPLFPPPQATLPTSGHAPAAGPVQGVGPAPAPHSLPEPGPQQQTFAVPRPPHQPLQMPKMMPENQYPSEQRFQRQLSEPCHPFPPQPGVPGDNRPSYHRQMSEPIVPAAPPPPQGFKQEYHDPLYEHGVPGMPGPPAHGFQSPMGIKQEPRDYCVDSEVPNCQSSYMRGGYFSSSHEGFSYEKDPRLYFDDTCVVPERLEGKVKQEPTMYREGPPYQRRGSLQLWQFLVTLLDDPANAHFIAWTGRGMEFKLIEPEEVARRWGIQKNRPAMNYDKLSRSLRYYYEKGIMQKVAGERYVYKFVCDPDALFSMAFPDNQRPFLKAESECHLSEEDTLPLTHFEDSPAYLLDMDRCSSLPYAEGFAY
ETV6, sequence (P41212 whole entry): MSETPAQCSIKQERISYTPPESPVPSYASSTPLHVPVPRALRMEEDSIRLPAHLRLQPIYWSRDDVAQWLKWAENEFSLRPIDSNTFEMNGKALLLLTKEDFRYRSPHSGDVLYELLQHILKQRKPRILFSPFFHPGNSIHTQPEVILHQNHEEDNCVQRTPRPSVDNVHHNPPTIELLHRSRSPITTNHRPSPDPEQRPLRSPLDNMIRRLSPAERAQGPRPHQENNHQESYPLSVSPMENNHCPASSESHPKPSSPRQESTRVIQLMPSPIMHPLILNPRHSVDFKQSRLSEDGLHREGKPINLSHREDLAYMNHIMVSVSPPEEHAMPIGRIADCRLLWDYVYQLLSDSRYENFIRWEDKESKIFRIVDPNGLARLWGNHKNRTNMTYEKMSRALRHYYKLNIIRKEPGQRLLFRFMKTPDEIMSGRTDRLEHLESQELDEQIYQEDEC
ELF4, sequence (Q99607 whole entry): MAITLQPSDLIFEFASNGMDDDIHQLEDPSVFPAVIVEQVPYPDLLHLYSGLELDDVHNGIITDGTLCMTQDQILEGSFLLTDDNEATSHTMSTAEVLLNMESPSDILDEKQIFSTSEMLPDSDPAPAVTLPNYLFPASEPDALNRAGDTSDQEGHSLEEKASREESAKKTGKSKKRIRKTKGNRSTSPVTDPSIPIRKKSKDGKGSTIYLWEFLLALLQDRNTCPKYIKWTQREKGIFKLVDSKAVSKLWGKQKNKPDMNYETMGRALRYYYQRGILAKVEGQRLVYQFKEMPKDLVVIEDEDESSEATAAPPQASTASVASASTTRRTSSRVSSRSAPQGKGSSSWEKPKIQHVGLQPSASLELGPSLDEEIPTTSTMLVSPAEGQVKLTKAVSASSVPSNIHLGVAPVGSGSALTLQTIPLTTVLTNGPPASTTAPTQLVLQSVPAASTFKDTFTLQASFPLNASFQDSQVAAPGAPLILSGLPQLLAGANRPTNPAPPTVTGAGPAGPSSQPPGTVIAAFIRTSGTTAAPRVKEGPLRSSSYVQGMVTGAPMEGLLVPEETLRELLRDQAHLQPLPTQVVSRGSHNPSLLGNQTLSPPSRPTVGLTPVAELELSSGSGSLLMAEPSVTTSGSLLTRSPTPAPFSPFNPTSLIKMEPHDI
ETV1, sequence (P50549 whole entry): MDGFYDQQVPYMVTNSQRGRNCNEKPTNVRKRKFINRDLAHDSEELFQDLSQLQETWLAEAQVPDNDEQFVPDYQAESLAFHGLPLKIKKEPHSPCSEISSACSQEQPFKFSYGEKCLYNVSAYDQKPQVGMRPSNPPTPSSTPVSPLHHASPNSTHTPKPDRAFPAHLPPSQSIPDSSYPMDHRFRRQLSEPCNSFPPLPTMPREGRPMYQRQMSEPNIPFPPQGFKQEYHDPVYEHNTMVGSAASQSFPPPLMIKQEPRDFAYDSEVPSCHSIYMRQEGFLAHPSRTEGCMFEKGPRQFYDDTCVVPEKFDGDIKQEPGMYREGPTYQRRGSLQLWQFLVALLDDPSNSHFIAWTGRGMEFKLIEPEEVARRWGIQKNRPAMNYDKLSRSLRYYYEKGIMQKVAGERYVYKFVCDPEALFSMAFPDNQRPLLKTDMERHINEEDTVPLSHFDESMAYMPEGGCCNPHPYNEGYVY
HSF1, sequence (Q00613 whole entry): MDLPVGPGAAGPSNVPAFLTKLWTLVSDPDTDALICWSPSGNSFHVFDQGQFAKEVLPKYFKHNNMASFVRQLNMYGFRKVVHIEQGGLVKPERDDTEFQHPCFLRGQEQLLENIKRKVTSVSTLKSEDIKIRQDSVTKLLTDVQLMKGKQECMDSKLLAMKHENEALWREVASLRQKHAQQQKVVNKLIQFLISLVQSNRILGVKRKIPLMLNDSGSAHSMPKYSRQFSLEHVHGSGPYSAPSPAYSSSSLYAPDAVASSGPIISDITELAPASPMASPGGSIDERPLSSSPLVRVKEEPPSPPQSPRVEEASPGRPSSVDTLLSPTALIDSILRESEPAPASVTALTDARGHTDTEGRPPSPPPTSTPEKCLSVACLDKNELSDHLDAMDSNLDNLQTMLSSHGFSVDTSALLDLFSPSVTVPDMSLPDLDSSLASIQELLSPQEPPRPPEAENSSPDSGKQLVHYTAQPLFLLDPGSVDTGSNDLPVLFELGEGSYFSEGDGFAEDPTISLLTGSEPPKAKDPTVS

As for TTAATG, the binding signal in assay [1] was 1.12 fold enrichment (6-mer frequency, TF over GST control); in [2], 1.27 fold enrichment (6-mer frequency, TF over GST control); in assay [3], 1.89 fold enrichment (6-mer frequency, TF over GST control); in [4] it was 1.24 fold enrichment (6-mer frequency, TF over GST control); in [5], 1.26 fold enrichment (6-mer frequency, TF over GST control); in [6], 1.21 fold enrichment (6-mer frequency, TF over GST control). Also, the binding signal in [7] is 1.31 fold enrichment (6-mer frequency, TF over GST control); in [8], 1.21 fold enrichment (6-mer frequency, TF over GST control); in [9] it was 2.75 fold enrichment (6-mer frequency, TF over GST control); in assay [10], 1.29 fold enrichment (6-mer frequency, TF over GST control); in [11], 1.05 fold enrichment (6-mer frequency, TF over GST control); in assay [12], 1.19 fold enrichment (6-mer frequency, TF over GST control). In addition, the binding signal was 1.2 fold enrichment (6-mer frequency, TF over GST control) in assay [13]; 1.19 fold enrichment (6-mer frequency, TF over GST control) in [14]; 1.26 fold enrichment (6-mer frequency, TF over GST control) in assay [15]; 1.19 fold enrichment (6-mer frequency, TF over GST control) in [16]; 1.21 fold enrichment (6-mer frequency, TF over GST control) in assay [17]; 1.19 fold enrichment (6-mer frequency, TF over GST control) in assay [18].
